# Laboratory results: paper PMC7862700, “An all-to-all approach to the identification of sequence-specific readers for epigenetic DNA modifications on cytosine”
# Columns and labels:
# Experiment in all cases: DAPPL (digital affinity profiling via proximity ligation, sequencing); 10 mM Tris-HCl pH 7.5, 50 mM NaCl, 1 mM DTT, 4% glycerol, room temperature, 30 min; GST-TFs on glutathione beads, 16-mer random dsDNA library, 0.1% formaldehyde crosslink after washing; high values mean tight binding
# [1] = molecular target: T1, FLI1 (Homo sapiens, UniProt Q01543 1-452); details: protein: recombinant; tags: N-terminal GST; dsDNA, one strand shown
# T1 sequence: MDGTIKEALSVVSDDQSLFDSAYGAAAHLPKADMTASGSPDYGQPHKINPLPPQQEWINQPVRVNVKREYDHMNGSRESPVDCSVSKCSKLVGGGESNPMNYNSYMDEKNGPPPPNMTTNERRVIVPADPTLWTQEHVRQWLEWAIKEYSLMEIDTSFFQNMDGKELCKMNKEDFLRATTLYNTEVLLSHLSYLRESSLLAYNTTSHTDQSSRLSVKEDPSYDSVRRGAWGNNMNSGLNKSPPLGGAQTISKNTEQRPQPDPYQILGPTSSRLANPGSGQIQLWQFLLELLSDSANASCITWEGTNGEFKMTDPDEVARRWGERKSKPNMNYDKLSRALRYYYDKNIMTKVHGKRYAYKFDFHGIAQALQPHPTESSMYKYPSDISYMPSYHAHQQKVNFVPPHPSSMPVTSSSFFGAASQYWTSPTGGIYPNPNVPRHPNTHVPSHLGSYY
# In short: (§1)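 Sequencing on an Illumina NextSeq500 followed washing, crosslinking with 0.1% formaldehyde, proximity ligation (BsaI/T4 ligase, 1 h, 37 °C) and PCR amplification of pools that had been incubated for 30 min at room temperature with 200 nmole of a random double-stranded 16-mer DNA library in Tris/NaCl/DTT/glycerol buffer. Each pool held DNA-barcoded human transcription factors, expressed in yeast as GST fusions and captured on glutathione beads, plus a tag-only sample. Binding signal is a hexamer's read frequency for a factor divided by its frequency in the tag-only sample.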
# [2] = molecular target: T2, ELK1 (Homo sapiens, UniProt P19419 1-428); details: protein: recombinant; tags: N-terminal GST; dsDNA, one strand shown
# T2 sequence: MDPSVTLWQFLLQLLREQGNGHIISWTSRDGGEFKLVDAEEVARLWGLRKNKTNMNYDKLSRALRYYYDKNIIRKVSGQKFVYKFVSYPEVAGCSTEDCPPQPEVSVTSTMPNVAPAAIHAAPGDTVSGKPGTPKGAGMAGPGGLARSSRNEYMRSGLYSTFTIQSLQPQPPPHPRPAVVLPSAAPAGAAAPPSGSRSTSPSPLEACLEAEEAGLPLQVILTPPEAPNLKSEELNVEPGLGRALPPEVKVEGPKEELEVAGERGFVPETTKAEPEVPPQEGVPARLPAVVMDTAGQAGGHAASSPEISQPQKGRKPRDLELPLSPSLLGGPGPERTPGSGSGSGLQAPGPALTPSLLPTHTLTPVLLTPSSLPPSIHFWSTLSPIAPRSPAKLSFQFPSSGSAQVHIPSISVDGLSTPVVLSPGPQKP
# In short: as §1
# [3] = molecular target: T3, GABPA (Homo sapiens, UniProt Q06546 1-454); details: protein: recombinant; tags: N-terminal GST; dsDNA, one strand shown
# T3 sequence: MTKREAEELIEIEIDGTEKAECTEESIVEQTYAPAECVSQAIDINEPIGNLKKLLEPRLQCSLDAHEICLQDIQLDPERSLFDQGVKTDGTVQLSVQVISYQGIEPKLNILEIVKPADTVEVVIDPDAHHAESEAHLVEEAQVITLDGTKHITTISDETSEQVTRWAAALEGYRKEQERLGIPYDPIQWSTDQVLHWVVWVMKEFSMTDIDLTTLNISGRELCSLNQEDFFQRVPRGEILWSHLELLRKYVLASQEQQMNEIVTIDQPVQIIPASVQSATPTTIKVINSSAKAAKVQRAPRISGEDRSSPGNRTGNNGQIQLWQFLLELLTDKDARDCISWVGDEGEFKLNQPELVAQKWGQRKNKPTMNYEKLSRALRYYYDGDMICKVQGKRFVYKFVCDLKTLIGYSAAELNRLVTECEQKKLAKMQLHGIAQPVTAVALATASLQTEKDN
# In short: as §1
# [4] = molecular target: T4, ERG (Homo sapiens, UniProt P11308 1-479); details: protein: recombinant; tags: N-terminal GST; dsDNA, one strand shown
# T4 sequence: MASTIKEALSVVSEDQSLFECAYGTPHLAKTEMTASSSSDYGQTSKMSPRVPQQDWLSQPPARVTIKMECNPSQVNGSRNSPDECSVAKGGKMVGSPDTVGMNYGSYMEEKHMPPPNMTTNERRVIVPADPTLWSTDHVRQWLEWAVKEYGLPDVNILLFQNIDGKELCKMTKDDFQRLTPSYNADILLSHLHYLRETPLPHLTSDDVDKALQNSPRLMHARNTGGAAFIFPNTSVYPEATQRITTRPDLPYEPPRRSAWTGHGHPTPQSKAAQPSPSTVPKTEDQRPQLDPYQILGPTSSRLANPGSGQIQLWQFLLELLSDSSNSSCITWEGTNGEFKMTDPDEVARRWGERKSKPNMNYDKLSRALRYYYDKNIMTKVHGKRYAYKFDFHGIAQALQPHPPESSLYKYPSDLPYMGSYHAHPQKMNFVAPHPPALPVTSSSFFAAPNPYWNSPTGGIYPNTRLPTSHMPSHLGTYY
# In short: as §1
# [5] = molecular target: ELF1 (Homo sapiens, UniProt P32519 1-619); details: protein: recombinant; tags: N-terminal GST; dsDNA, one strand shown
# Sequence of ELF1 (P32519 whole entry): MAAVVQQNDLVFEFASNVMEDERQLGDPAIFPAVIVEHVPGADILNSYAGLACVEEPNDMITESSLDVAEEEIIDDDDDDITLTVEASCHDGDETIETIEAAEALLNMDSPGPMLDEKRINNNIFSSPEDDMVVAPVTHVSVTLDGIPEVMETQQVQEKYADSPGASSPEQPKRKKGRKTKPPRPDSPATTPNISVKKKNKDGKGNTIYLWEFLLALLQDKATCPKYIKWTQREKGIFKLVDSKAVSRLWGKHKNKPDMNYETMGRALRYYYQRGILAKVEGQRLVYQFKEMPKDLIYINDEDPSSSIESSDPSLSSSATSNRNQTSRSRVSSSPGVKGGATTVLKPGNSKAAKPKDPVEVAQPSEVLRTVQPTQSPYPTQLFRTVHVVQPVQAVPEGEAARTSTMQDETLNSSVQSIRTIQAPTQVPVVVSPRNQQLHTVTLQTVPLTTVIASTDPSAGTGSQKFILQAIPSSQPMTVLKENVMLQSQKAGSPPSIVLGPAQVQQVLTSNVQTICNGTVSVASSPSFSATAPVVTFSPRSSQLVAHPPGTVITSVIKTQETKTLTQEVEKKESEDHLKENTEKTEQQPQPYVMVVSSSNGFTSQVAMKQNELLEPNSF
# In short: as §1
# [6] = molecular target: T5, EHF (Homo sapiens, UniProt Q9NZC4 1-300); details: protein: recombinant; tags: N-terminal GST; dsDNA, one strand shown
# T5 sequence: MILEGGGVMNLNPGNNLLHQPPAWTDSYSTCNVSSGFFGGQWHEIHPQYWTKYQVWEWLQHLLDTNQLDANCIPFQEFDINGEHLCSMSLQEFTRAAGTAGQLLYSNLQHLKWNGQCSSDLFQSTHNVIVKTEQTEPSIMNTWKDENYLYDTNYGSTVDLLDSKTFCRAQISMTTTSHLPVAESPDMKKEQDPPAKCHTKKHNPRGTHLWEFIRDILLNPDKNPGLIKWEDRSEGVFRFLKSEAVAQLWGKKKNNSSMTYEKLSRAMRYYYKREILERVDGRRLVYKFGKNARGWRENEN
# In short: as §1
# [7] = molecular target: SPI1 (Homo sapiens, UniProt P17947 1-270); details: protein: recombinant; tags: N-terminal GST; dsDNA, one strand shown
# In short: as §1
# [8] = molecular target: SPIB (Homo sapiens, UniProt Q01892 1-262); details: protein: recombinant; tags: N-terminal GST; dsDNA, one strand shown
# Sequence of SPIB (Q01892 whole entry): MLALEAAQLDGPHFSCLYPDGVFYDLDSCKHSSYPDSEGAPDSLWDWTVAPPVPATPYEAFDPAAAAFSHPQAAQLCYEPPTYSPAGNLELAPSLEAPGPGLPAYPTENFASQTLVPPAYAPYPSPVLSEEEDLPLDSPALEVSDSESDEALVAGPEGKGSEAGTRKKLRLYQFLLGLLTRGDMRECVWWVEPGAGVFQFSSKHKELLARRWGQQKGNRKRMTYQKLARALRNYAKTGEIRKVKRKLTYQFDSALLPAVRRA
# In short: as §1
# [9] = molecular target: T6, ELK3 (Homo sapiens, UniProt P41970 1-407); details: protein: recombinant; tags: N-terminal GST; dsDNA, one strand shown
# T6 sequence: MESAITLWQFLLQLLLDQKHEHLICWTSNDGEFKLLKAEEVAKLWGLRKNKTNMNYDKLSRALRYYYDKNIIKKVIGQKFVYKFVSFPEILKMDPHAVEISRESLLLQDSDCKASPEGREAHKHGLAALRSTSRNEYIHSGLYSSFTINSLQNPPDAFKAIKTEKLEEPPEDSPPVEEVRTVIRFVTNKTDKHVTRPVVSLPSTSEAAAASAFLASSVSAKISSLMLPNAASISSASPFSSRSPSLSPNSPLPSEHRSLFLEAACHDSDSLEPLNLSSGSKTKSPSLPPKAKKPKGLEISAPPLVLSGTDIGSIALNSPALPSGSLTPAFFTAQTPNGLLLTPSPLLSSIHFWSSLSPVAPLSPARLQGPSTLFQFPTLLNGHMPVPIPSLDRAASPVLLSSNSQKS
# In short: as §1
# [10] = molecular target: T7, FEV (Homo sapiens, UniProt Q99581 1-238); details: protein: recombinant; tags: N-terminal GST; dsDNA, one strand shown
# T7 sequence: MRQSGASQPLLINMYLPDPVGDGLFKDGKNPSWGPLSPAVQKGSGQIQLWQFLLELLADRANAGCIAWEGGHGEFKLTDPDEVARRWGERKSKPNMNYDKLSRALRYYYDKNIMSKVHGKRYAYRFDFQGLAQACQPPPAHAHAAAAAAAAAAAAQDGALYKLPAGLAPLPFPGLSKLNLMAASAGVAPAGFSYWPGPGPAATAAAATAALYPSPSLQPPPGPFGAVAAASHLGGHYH
# In short: as §1
# [11] = molecular target: ETV5 (Homo sapiens, UniProt P41161 1-510); details: protein: recombinant; tags: N-terminal GST; dsDNA, one strand shown
# Sequence of ETV5 (P41161 whole entry): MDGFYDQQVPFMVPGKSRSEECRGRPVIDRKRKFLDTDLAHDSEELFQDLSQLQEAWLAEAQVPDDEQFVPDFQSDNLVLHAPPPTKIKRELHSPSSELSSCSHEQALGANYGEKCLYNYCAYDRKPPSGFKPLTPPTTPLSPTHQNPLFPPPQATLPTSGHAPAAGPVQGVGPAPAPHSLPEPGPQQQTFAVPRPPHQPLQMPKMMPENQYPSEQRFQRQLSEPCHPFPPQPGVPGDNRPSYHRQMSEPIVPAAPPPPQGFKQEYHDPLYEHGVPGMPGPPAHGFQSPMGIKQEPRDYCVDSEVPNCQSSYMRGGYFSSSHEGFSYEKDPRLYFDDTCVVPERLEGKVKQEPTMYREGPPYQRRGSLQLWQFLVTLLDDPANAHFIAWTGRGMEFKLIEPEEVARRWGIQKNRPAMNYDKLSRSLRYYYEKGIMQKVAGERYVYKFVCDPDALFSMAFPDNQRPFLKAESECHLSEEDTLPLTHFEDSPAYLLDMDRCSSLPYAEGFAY
# In short: as §1
# [12] = molecular target: HSF1 (Homo sapiens, UniProt Q00613 1-529); details: protein: recombinant; tags: N-terminal GST; chain copies: 3; dsDNA, one strand shown
# Sequence of HSF1 (Q00613 whole entry): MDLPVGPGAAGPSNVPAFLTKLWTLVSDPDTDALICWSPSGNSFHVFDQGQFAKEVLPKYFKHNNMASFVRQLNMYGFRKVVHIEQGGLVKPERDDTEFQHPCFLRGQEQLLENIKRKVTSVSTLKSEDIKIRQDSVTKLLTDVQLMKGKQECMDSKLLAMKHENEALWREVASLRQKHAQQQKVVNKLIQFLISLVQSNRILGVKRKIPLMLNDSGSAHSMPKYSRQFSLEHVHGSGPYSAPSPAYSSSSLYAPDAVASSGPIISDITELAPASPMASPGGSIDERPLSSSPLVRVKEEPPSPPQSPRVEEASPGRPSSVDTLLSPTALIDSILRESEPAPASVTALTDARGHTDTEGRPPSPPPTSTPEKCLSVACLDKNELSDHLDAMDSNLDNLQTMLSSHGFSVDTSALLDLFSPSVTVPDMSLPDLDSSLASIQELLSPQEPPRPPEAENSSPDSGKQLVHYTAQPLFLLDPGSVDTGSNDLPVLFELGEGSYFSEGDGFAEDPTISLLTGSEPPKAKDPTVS
# In short: as §1
# [13] = molecular target: T8, SPIC (Homo sapiens, UniProt Q8N5J4 1-248); details: protein: recombinant; tags: N-terminal GST; dsDNA, one strand shown
# T8 sequence: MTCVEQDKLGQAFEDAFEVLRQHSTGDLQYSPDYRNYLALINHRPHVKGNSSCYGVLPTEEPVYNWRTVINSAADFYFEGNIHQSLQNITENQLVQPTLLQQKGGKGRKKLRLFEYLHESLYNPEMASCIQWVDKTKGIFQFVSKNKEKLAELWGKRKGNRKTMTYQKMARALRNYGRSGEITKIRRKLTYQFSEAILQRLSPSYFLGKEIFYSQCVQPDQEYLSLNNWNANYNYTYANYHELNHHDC
# In short: as §1
# [14] = molecular target: ELF4 (Homo sapiens, UniProt Q99607 1-663); details: protein: recombinant; tags: N-terminal GST; dsDNA, one strand shown
# Sequence of ELF4 (Q99607 whole entry): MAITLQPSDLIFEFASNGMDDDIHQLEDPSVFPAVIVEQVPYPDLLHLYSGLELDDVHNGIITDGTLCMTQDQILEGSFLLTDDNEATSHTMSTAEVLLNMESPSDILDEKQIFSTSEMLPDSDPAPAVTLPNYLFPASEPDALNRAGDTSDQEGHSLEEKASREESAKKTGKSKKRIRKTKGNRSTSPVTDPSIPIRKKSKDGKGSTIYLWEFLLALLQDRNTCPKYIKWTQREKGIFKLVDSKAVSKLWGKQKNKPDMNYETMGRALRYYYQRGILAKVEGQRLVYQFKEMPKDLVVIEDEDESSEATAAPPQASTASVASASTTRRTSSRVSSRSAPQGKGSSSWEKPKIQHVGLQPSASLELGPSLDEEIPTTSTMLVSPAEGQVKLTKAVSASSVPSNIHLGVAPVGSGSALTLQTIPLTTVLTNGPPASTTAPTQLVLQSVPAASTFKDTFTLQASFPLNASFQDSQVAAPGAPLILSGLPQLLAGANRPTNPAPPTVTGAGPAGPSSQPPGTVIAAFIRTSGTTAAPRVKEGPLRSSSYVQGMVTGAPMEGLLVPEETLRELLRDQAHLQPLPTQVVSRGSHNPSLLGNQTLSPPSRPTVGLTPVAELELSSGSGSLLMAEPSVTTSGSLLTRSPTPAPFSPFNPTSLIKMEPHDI
# In short: as §1
# [15] = molecular target: T9, ELK4 (Homo sapiens, UniProt P28324-2 1-405); details: protein: recombinant; tags: N-terminal GST; dsDNA, one strand shown
# T9 sequence: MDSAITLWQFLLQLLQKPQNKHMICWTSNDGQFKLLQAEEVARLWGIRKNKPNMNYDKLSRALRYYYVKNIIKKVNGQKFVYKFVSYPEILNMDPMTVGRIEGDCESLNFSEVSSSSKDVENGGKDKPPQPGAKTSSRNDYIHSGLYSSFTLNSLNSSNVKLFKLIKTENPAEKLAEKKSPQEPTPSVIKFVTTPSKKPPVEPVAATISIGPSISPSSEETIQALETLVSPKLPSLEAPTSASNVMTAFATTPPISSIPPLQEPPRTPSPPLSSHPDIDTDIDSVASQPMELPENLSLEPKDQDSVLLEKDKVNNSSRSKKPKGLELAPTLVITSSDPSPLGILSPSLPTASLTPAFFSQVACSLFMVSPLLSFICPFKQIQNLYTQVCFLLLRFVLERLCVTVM
# In short: as §1
# [16] = molecular target: T10, ETV2 (Homo sapiens, UniProt O00321 1-342); details: protein: recombinant; tags: N-terminal GST; dsDNA, one strand shown
# T10 sequence: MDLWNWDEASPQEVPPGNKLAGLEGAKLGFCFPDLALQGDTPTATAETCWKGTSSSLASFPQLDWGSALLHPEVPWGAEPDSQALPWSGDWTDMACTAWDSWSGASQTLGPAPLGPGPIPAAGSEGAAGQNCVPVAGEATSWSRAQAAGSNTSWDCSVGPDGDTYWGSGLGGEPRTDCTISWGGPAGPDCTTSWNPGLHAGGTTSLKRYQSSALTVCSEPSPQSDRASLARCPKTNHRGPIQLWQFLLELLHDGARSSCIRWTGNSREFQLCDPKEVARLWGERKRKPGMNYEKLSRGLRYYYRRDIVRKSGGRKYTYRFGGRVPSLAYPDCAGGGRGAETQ
# In short: as §1
# [17] = molecular target: T11, ELF3 (Homo sapiens, UniProt P78545 1-371); details: protein: recombinant; tags: N-terminal GST; dsDNA, one strand shown
# T11 sequence: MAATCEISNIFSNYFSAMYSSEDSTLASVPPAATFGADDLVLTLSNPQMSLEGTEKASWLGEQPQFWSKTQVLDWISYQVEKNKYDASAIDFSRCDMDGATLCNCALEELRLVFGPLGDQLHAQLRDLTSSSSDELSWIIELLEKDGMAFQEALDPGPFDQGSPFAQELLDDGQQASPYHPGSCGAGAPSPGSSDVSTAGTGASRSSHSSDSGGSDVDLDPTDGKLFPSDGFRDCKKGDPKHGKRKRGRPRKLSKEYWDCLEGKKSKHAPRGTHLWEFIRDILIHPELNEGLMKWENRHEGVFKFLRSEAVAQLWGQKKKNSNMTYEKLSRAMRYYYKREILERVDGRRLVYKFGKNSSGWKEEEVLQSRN
# In short: as §1
# [18] = molecular target: CRX (Homo sapiens, UniProt O43186 1-299); details: protein: recombinant; tags: N-terminal GST; dsDNA, one strand shown
# Sequence of CRX (O43186 whole entry): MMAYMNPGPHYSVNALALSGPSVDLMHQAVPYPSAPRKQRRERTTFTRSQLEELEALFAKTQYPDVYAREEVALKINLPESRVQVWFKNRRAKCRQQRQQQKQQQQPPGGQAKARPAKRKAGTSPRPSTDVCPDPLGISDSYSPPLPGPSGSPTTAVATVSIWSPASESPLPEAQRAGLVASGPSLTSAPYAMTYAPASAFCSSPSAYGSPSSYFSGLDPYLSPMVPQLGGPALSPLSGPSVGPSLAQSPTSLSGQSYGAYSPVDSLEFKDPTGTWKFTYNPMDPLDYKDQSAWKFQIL
# In short: as §1
# [19] = molecular target: ETV1 (Homo sapiens, UniProt P50549 1-477); details: protein: recombinant; tags: N-terminal GST; dsDNA, one strand shown
# Sequence of ETV1 (P50549 whole entry): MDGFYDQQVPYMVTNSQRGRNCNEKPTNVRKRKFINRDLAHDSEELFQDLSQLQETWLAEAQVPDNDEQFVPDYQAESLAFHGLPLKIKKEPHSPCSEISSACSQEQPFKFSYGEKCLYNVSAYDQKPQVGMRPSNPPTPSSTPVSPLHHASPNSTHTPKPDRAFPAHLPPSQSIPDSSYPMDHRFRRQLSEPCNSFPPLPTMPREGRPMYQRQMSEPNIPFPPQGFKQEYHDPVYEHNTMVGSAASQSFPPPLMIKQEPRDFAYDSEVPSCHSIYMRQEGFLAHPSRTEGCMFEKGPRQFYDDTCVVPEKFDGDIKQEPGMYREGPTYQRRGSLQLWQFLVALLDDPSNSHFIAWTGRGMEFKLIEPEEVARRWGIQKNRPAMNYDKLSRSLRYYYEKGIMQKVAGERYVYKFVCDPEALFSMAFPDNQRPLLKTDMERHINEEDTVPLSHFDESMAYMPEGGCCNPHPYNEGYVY
# In short: as §1
sequence,measurement,setting,value
TCATCC,binding signal,[1],"1.4 fold enrichment (6-mer frequency, TF over GST control)"
same,binding signal,[2],"1.38 fold enrichment (6-mer frequency, TF over GST control)"
same,binding signal,[3],"1.39 fold enrichment (6-mer frequency, TF over GST control)"
same,binding signal,[4],"1.36 fold enrichment (6-mer frequency, TF over GST control)"
same,binding signal,[5],"1.41 fold enrichment (6-mer frequency, TF over GST control)"
same,binding signal,[6],"1.38 fold enrichment (6-mer frequency, TF over GST control)"
same,binding signal,[7],"1.34 fold enrichment (6-mer frequency, TF over GST control)"
same,binding signal,[8],"1.34 fold enrichment (6-mer frequency, TF over GST control)"
same,binding signal,[9],"1.43 fold enrichment (6-mer frequency, TF over GST control)"
same,binding signal,[10],"1.4 fold enrichment (6-mer frequency, TF over GST control)"
same,binding signal,[11],"1.35 fold enrichment (6-mer frequency, TF over GST control)"
same,binding signal,[12],"1.38 fold enrichment (6-mer frequency, TF over GST control)"
same,binding signal,[13],"1.39 fold enrichment (6-mer frequency, TF over GST control)"
same,binding signal,[14],"1.36 fold enrichment (6-mer frequency, TF over GST control)"
same,binding signal,[15],"1.24 fold enrichment (6-mer frequency, TF over GST control)"
same,binding signal,[16],"1.44 fold enrichment (6-mer frequency, TF over GST control)"
same,binding signal,[17],"1.49 fold enrichment (6-mer frequency, TF over GST control)"
same,binding signal,[18],"1.65 fold enrichment (6-mer frequency, TF over GST control)"
same,binding signal,[19],"1.35 fold enrichment (6-mer frequency, TF over GST control)"
